In PubChem BioAssay (NCI):
Values joined by “and” are separate entries in the source; they are usually repeats but may differ in a detail not shown here. Equal values may be shown once. Compounds without any hit were thinned out: in the full panel of roughly 79,000, 15% have a hit. A number with no mark means an inactive call. Active and inactive are the calls of the source. Cut-off read from the data, not from the text of the source: active = growth inhibition above about 70%; inactive = the rest.

How the values were obtained:
[1] = NCI Yeast Anticancer Drug Screen. Data for the rad50 strain (AID 155);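 note: 0% = growth of vehicle-only cultures of the same strain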; details: S. cerevisiae rad50 strain growth inhibition; at 50.0 µM; active compounds read high
Method in brief: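 Yeast carrying a defined DNA repair defect were exposed to test compounds, and growth was compared with vehicle-treated controls to give percent inhibition.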

[2] = NCI Yeast Anticancer Drug Screen. Data for the mec2-1 strain (AID 157); details: S. cerevisiae mec2-1 strain, at 50.0 µM, active compounds read high
Method in brief: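 mec2-1 yeast strain, carrying an alteration in DNA damage repair or cell cycle control, was exposed to compounds; growth inhibition was measured relative to vehicle-treated controls.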

[3] = NCI Yeast Anticancer Drug Screen. Data for the sgs1 mgt1 strain (AID 161);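 note: 0% = growth of cultures given vehicle only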; details: S. cerevisiae sgs1 mgt1 strain, at 50.0 µM, active compounds read high
Method in brief: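 This yeast growth screen uses a strain with defined DNA-repair lesions; compound-treated growth is compared with vehicle-treated growth.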

[4] = NCI Yeast Anticancer Drug Screen. Data for the cln2 rad14 strain (AID 165);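 note: 0% = growth equal to vehicle treated cultures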; details: S. cerevisiae cln2 rad14 strain, at 50.0 µM, active compounds read high
Method in brief: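 Yeast carrying cln2 and rad14 alterations (cell cycle control and DNA damage repair) were exposed to compounds. Growth inhibition was measured against vehicle-treated controls.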

[5] = NCI Yeast Anticancer Drug Screen. Data for the bub3 strain (AID 167); details: S. cerevisiae bub3 mutant strain, at 50.0 µM, active compounds read high
Method in brief: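 Compounds were applied to a genetically altered yeast strain carrying a cell-cycle control defect. Growth inhibition was scored against vehicle-treated controls.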

[6] = NCI Yeast Anticancer Drug Screen. Data for the mlh1 rad18 strain (AID 175); details: S. cerevisiae mlh1 rad18 strain growth inhibition; at 50.0 µM; active compounds read high
Method in brief: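 Growth inhibition of the yeast strain was measured after compound exposure and expressed relative to vehicle-treated controls. The strain carries defined defects in DNA damage repair.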

Row | Compound | growth inhibition [1] | growth inhibition [2] | growth inhibition [3] | growth inhibition [4] | growth inhibition [5] | growth inhibition [6]
1 | Oc1ccccc1-c1ccccc1 | 16.6% and 17.9% | 11.1% and 14.4% | 11% and 8.2% | -16.1% and 0.75% | -2.55% and -8.25% | 21.4% and 20.1%
2 | CCOP(=O)(OCC)/C(=C/c1cccs1)CC(C)=O | 7.8% | -57.6% | -27.9% | 14.6% | -25.9% | -76%
3 | C[CH2][Sn]([c]1ccccc1)[c]1ccccc1 | 33.1% | 39.2% | 40.3% | 3.65% | 35.5% | 47.1%
4 | O=[As](O)(O)c1ccccc1 | 18.2% | -7.1% | 4.75% | 4.65% | -38.1% | -15.7%
5 | CC12CCC(=O)C=C1CCC1C2CCC2(C)C(OC(=O)C34C=CC(=O)C3C3C=CC4CC3)CCC12 (centres undefined) | 31.4% | -1.2% | 14.3% | 22.6% | -4.45% | 19.2%
6 | C[C@]12CC[C@H](O)C[C@H]1CC[C@@H]1[C@@H]2CC[C@]2(C)[C@@H](C3=CC(=O)OC3)CC[C@]12O | -3.9% | 12.4% | 5.55% | -56.4% | 15.3% | 8.4%
7 | COc1cc(C(CN)N(C)C)cc(OC)c1OC (centres undefined) | -42.6% | -48.7% | -14.9% | 14.4% | -0.9% | -8.65%
8 | O=C(NCCc1ccc([N+](=O)[O-])cc1)c1ccc(S(=O)(=O)F)cc1 | 1.9% | 12.7% | 6.5% | 3% | 19.4% | 8.05%
9 | [Pd].[Pd].[S-]CC[S-].[S-]CC[S-].c1ccc([PH+](c2ccccc2)c2ccccc2)cc1.c1ccc([PH+](c2ccccc2)c2ccccc2)cc1 | -4.9% | 5.5% | 8.9% | -22.1% | -2.35% | 13.1%
10 | CCN(CC)C1C=CCCC1 (centres undefined) | -18.1% | -8.05% | -20.1% | 0.75% | -11.7% | -7.3%
11 | Cc1cc(C)n(SC(Cl)(Cl)Cl)n1 | -12.3% | 28.3% | -15.3% | -4.6% | 7.45% | -13.7%
12 | NC(=O)CCCc1ccc([As]=O)cc1 (centres undefined) | -8.7% | -11.9% | -8.85% | -27.1% | -0.25% | 9.75%
13 | N#C[CH2][Sn]([I])([c]1ccccc1)[c]1ccccc1 | -12.5% | 30.4% | 1.15% | 72% (active) | -0.25% | 1.9%
14 | Nc1ccc(S(=O)(=O)c2ccc(NCN3C(=O)NC(=O)C(=O)C3=O)cc2)cc1 | 24.9% | 8.15% | -11.4% | 27.6% | 13.6% | 7.8%
15 | O=c1oc2ccccc2c(O)c1C(c1ccc(O)cc1)c1c(O)c2ccccc2oc1=O | -1.35% | 3.1% | -6.4% | -2.95% | -3% | -33.9%
16 | [C-]#[O+].[C-]#[O+].[C-]#[O+].[C-]#[O+].[C-]#[O+].[C-]#[O+].[C-]#[O+].[C-]#[O+].[C-]#[O+].[C-]#[O+].[Mn].[Mn] | -21.1% | -12.6% | -15.2% | -71.6% | 4.45% | -25.9%
17 | [C-]#[O+].[C-]#[O+].[C-]#[O+].[Mo].c1ccc([PH+](CC[As](c2ccccc2)c2ccccc2)CC[As](c2ccccc2)c2ccccc2)cc1 | 11.4% | 9.45% | 21.1% | 19.2% | 6.7% | 28.9%
18 | COc1cc(-c2[nH]ccc2Cl)oc1C1=C2N=C3C=C2C(C(C)C)C1CCCCCCCC3 (centres undefined) | 85.3% (active) | 83.6% (active) | 89% (active) | 89.1% (active) | 88.3% (active) | 89.6% (active)
19 | CC12OC1(C)C1C(=O)OCC1C2=O (centres undefined) | 3.4% | 3.6% | -3.45% | 3.95% | 3% | -0.95%
20 | C=CP(=O)(OCCCl)OCCCl | 24.5% | -0.7% | 2.3% | 18.1% | -1.6% | 12.9%

Row | Compound | growth inhibition [1] | growth inhibition [2] | growth inhibition [3] | growth inhibition [4] | growth inhibition [5] | growth inhibition [6]
21 | O=C(Cc1c[nH]c2ccccc12)N/N=C\c1ccc(N(CCCl)CCCl)cc1 | 22.4% | -10.3% | 11.8% | 31.9% | -5.65% | 4.55%
22 | CCOC(=O)Oc1c(Cl)cc(S(=O)(=O)F)cc1Cl | 99.6% (active) | 99.8% (active) | 99.6% (active) | 99.5% (active) | 99.7% (active) | 99.5% (active)
23 | O=C([O-])CC(=O)[O-].[Cu+2].[OH3+].[OH3+] | 24.9% | 11.2% | 12.2% | -19.6% | -9.35% | 6.1%
24 | O=[N+]([O-])c1cccc2c([N+](=O)[O-])cccc12 | 3.6% | 5.2% | -1.15% | -4.85% | -0.7% | 0.05%
25 | CC(C)OP(=O)(OC(C)C)C(C(F)(F)F)C(F)(F)F | -3.65% | 9.65% | 19% | 45.9% | 10.6% | -23.1%
26 | COP(=O)(OC)OC.COP(=O)(OC)OC.COP(=O)(OC)OC.COP(=O)(OC)OC.COP(=O)(OC)OC.COP(=O)(OC)OC.[Mn+2].[O-][Cl+3]([O-])([O-])O | 43% | -35% | -17.1% | -14.9% | -18.2% | -9%
27 | CC1(C)N=C(N)N=C(N)N1c1ccc(CCc2ccc(S(=O)(=O)F)cc2)cc1 | 9.15% | 7% | -7.3% | -6.2% | -8.7% | 7.65%
28 | c1ccc2c(c1)Nc1ccccc1S2 | 41% | 10.1% | 17.9% | 28.4% | 28.5% | 34.2%
29 | NCCC1CCc2[nH]c3ccccc3c2C1 (centres undefined) | -7.3% | -6.1% | -0.5% | -52.4% | -15.3% | -8.15%
30 | NC1CCCCC1.[O]=[Ge].[O]=[Ge].[O]=[Ge][OH].[O]=[Ge][OH] | -26.9% | -10.9% | -10.8% | 13.1% | 12.9% | 4.95%
31 | S=C(SSC(=S)N(Cc1ccccc1)Cc1ccccc1)N(Cc1ccccc1)Cc1ccccc1 | -1.7% | 11.6% | 2.95% | -14.3% | -20.6% | 12%
32 | CC1(C)C2CC[C@@]1(C)C(=O)C2Br (some centres undefined) | 24.9% | 25.6% | -1.6% | 7.55% | 23.9% | -8.7%
33 | CC(CC(C#N)(c1ccccc1)c1ccccc1)[N+]1(C)CCCCCCC1 (centres undefined) | 11.9% | 1.2% | 2.85% | 1.65% | 1.35% | 19%
34 | O=C(OCC1CCCN2CCCCC12)c1cccnc1 (centres undefined) | 7.7% | -10.8% | -28.3% | 14.9% | -8.5% | -25.3%
35 | Oc1ccc(Nc2c3ccc(Cl)cc3nc3ccc(-c4ccccc4)cc23)cc1CN(CCCl)CCCl | 98.4% (active) | 98.7% (active) | 98.8% (active) | 98.3% (active) | 93.5% (active) | 97.5% (active)
36 | O=NN1CCOCC1 | -36.5% | 11.1% | 14.8% | -15.7% | -1.6% | 31.1%
37 | CC(C)NC(C)C(C)c1ccccc1 (centres undefined) | 5.95% | -3.15% | 0.1% | -11.9% | -10.2% | 11%
38 | C/C(=C\C(C)C)C1(C)C(=O)NC(=O)NC1=O | 8.85% | 11.4% | -6.3% | 4.95% | 4.4% | -19.3%
39 | CC1(C)N=C(N)N=C(N)N1c1cccc(CCC(=O)Nc2ccc[n+](Cc3ccc(S(=O)(=O)F)cc3)c2)c1 | -1.3% | -8.35% | 13.4% | -17.8% | -9.55% | -11.9%
